Screening results from PubChem BioAssay.
An excerpt weighted towards active compounds, which were near 0.43% of everything screened.
GAA inh = inhibitors of human lysosomal alpha-glucosidase | purified human GAA, 4-MU-alpha-glucoside fluorescence | Potency, µM (top dose mostly 76.9 µM), for the others: top-dose activity change, negative = inhibition, usual class: inhibitors | AID 1466 | hit rate 0.005% among 200,000;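 further: potency means the concentration at half of the fitted maximal effect; plate controls were uninhibited enzyme wells for no effect and no-enzyme background for full effect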
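qHTS format, compound range up to 77 uM. Human lysosomal enzyme at 4 nM, 400 uM 4-MU glucoside substrate, pH 5.0, 20 min room temperature; fluorescence after alkaline stop gives activity normalized to controls.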
N370S GC = inhibits or activates N370S mutant glucocerebrosidase; P04062; N370S GC spleen homogenate, 4MU-glucoside fluorescence; Potency, µM (series often up to 59.4 µM), for the others: at the top dose activity change, negative = inhibition, hits mostly inhibitors; hit rate 0.092% among 330,000;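 further: potency means the concentration at half of the fitted maximal effect; 0% = full enzyme activity and -100% = no enzyme basal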
GAA glycogen = inhibitors or activators of human alpha-glucosidase glycogen cleavage; P10253; recombinant GAA, glycogen substrate, Amplex Red glucose oxidase fluorescence; Potency, µM (highest dose often 76.4 µM), inactives show top-dose activity change, negative = inhibition, hits mostly inhibitors; hit rate 0.38% among 300,000;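 further: potency means the concentration at half of the fitted maximal effect; 0% = full enzyme reaction and -100% = no-enzyme basal signal; the screen sought inhibitors and activators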
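Recombinant enzyme (4 nM final) with compounds titrated up to 77 uM and bovine liver glycogen (30 ug) in citrate pH 5.0, 0.01% Tween-20, 37 C 40 min. Released glucose detected by Amplex Red/glucose oxidase (Ex 573/Em 610); AC50 from Hill fits.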
aGlu spleen mod = inhibitors or activators of human alpha-glucosidase in spleen homogenate; AID 2112; human spleen homogenate, 4-MU-alpha-glucoside fluorescence; hit rate 0.006% among 240,000; Potency, µM (top dose mostly 79.9 µM), without a hit: at the highest dose activity change, negative = inhibition, hits mostly inhibitors; P10253;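 further: potency means the concentration at half of the fitted maximal effect; 0% = enzyme with vehicle and -100% = no enzyme basal signal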
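Compounds were titrated against alpha-glucosidase in spleen homogenate at pH 5.0, with 1 mM 4-methylumbelliferyl substrate for 40 min at 37 C. Reactions were quenched with pH 10 NaOH/glycine and fluorescence measured.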
GLA inh pH 4.5 = inhibitors of human alpha-galactosidase A at pH 4.5. purified enzyme, 4-MU-alpha-Gal fluorescence, pH 4.5. AID 1467. activity change, negative = inhibition, % at 105 µM. 230,000 tested, under 10 active. P06280;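 further: 0% = full activity with enzyme and -100% = basal without enzyme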
GLA spleen mod = alpha-galactosidase A (human) modulation. Potency, µM (highest dose often 80 µM), without a hit: at the top dose activity change, negative = inhibition, usual class: inhibitors. P06280. hit rate 0.008% among 240,000. human spleen homogenate, 4MU-alpha-Gal fluorescence, 40 min;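 further: potency means the concentration at half of the fitted maximal effect; 0% = enzyme with vehicle and -100% = no enzyme basal signal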
Target sequence (P06280 32-429 limits assumed): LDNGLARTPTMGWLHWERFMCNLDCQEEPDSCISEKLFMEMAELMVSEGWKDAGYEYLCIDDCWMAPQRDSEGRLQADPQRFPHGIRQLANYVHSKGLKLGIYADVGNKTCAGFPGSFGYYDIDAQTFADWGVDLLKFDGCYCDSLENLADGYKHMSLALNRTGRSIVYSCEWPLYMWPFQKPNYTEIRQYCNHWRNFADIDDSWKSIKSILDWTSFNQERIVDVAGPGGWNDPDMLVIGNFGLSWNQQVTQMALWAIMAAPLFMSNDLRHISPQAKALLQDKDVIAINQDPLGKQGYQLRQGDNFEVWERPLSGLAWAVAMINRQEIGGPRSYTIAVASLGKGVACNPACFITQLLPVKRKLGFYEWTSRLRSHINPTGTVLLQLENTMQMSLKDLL
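Inhibition or activation of alpha-galactosidase in human spleen homogenate is scored by 4-MU fluorescence after 40 min at 37C, pH 5.0, with 1 mM substrate. AC50s come from concentration-response fitted to the Hill equation.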
An asterisk follows results filed as active; ? = inconclusive; / = no result given; [ ] = remark or other dose. The call rests on the fitted dose curve; in most records, active means well fitted curve in the direction sought with a large enough effect; inconclusive means small, poorly fitted or top-dose-only effect, or another doubt; inactive means no such curve, though single readings can be large; an effect the other way counts as inactive or inconclusive.

SMILES | GAA inh | N370S GC | GAA glycogen | aGlu spleen mod | GLA inh pH 4.5 | GLA spleen mod
CN(C)C(/C=C/Nc1ccc(O)cc1)=C(C#N)C#N | -11% | -4% | 7.9µM* | -2% | 8 | -3%
C=CCNC(=S)Nc1ccc(C(N)=O)cc1 | 12% | 2% | 3% | -2% | 1 | -9%
COc1ccc(/C=C2\C(=N)N3N=C(CC(=O)N4CCCCC4)SC3=NC2=O)cc1 | / | -16% | 3%[76.3 µM] | / | / | /
CCOc1ccccc1CNC(=O)CCC(=O)N1CCSc2ccccc21 | / | / | -3%[76.3 µM] | / | / | /
COc1ccc(C(=O)COC(=O)C(Cc2c[nH]c3ccccc23)NC(=O)c2ccc(C(C)(C)C)cc2)cc1 (configuration not stated) | / | / | -10%[76.3 µM] | / | / | /
COc1ccc(/C=N\NC(=O)C2=NNC(=O)C2C)cc1 (configuration not stated) | 5% | -4% | 28µM* | -8% | 10 | -16%
O=C(C1=C[C@H](c2ccc(C(F)(F)F)cc2)C[C@H](OCc2ccc(CO)cc2)O1)N1CCN(Cc2ccc3c(c2)OCO3)CC1 | / | -29% | -18% | -8% | -24 | 6%
Cc1c(Cc2ccccc2)c(=O)oc2c(O)c(O)ccc12 | -9% | -10% | 5µM* | 3% | 5 | 1%
CCOc1ccc(NC(=O)Nc2cccs2)cc1 | -4% | 7% | 20µM* | -2% | -3 | 3%
Cc1ccn2c(Nc3ccc4c(c3)OCO4)c(-c3ccc(Cl)cc3)nc2c1 | / | / | -13%[76.3 µM] | / | / | /
O=C(Oc1cccc2c(O)cccc12)c1ccccc1 | -11% | 1% | 28µM* | -2% | -6 | -2%
CCC(=O)C(C(=O)OC)[C@H](CCc1ccccc1)NC(=O)OC (some centres not stated) | / | 1% | / | -9% | 5 | -7%
CCOc1ccc(Cc2n[nH]c(=S)n2N)cc1 | 4% | 0% | 4% | -4% | 12 | -1%
COc1cccc(NC(=O)NC2(C(F)(F)F)Oc3ccccc3O2)c1 | -2% | -2% | 8.9µM* | 0% | -8 | 5%
COc1cc(/C=N/N=C(N)N)ccc1OCc1ccc(Cl)cc1 | 3% | 7.9µM* | -6% | 2% | 0 | 9%
O=C(NCc1cccs1)Nc1cccs1 | -3% | -13% | 4µM* | -5% | 1 | 2%
CC(=O)c1cccc(NC(=S)N2CCN(S(=O)(=O)c3ccc(F)cc3)CC2)c1 | / | -3% | / | / | / | /
COC(=O)c1cc2oc(C)cc2n1Cc1ccccc1Cl | / | / | 9%[76.3 µM] | / | / | /
Cc1cc(Nc2ccccc2)n(CCOC(=O)COc2ccccc2)n1 | ? | 5% | 32µM* | -4% | -6 | 2%
CC(C)c1nc(C(=O)N2CCc3c([nH]c4ccccc34)C2c2ccccn2)cs1 (configuration not stated) | ? | -28% | -21% | 4% | -18 | -17%
Cc1ccc(S(=O)(=O)N2CCN(CC(=O)N/N=C\c3ccc(O)c(O)c3)CC2)cc1 | / | -20% | 6.3µM* | ? | 4 | -18%
Oc1ccc(Br)cc1C=Nc1cccn2cc(-c3ccccc3)nc12 | 11% | 4.5µM* | ? | -2% | 8 | -10%
COc1ccc(/C=N/Nc2cc(C)nc(N3CCOCC3)n2)c(OC)c1 | / | -4% | -21% | 1% | -5 | 6%
CCOc1cc(C(=O)Nc2ccc(-c3nnc4n3CCCCC4)cc2)cc(OCC)c1OCC | / | / | -2%[76.3 µM] | / | / | /
COc1ccccc1N1CCN(/N=C/c2ccc(O)c(O)c2)CC1 | 10% | -16% | 2.8µM* | -5% | 7 | -7%
SMILES | GAA inh | N370S GC | GAA glycogen | aGlu spleen mod | GLA inh pH 4.5 | GLA spleen mod
Nc1nonc1N/N=C\c1ccccc1 | / | -10% | -24% | 0% | 3 | -3%
CCN1C(=O)c2ccccc2Sc2ccc(NC(=O)N3CCN(c4cc(C)ccc4C)CC3)cc21 | / | / | 20%[76.3 µM] | / | / | /
Cc1ccc(/C=N\Nc2nc3ccc(Cl)cc3[nH]2)o1 | 9% | -4% | 6.3µM* | 3% | 2 | 1%
CCOC(=O)C1CCCN(Cc2nc(N)nc(Nc3ccccc3)n2)C1 (configuration not stated) | ? | -12% | 4µM* | 5% | 3 | 6%
CCNc1ncc2nc(-c3cccs3)c(=O)n(Cc3ccc(F)cc3)c2n1 | / | -4% | / | -4% | / | 13%
C/C=C(/C)C(=O)OC1C(OC(C)=O)[C@@]2(CO)C(O)C[C@@]3(C)C(=CCC4[C@@]5(C)CCC(OC6OC(C(=O)O)[C@@H](O[C@@H]7OC(CO)C(O)C(O)C7O)C(O)[C@H]6O[C@@H]6OC(CO)C(O)C(O)C6O)[C@](C)(CO)C5CC[C@@]43C)C2CC1(C)C (some centres not stated) | / | 16µM* | / | -2% | 3 | ?
CN1[C@@H]2CC(OC(=O)[C@H](CO)c3ccccc3)C[C@@H]1[C@H]1O[C@H]12 (some centres not stated) | / | -3% | / | -8% | -2 | 1%
c1ccc(N2CCN(c3ncccn3)CC2)cc1 | 14% | 21% | 8% | -5% | -1 | -5%
COc1cc(CN2CCN(c3cccc(C)c3C)CC2)cc(OC)c1O | -9% | -3% | 28µM* | -16% | 4 | -25%
CC1(C)CC(=O)C2=C(C1)N=C1c3ccccc3C(=O)C1C2c1ccc(Cl)cc1 (configuration not stated) | 1% | 14µM* | -5% | -4% | -18 | 3%
CCOC(=O)c1c(/N=C/c2cccc([N+](=O)[O-])c2O)sc2c1CCC2 | -3% | -9% | -15% | 0% | -6 | -14%
Cc1oc2c(O)c(O)ccc2c(=O)c1-c1ccccc1 | 6%[15.4 µM] | -12% | 8.8µM* | 8% | 4 | 12%
Cc1cccc(C)c1OC[C@H](C)N | / | 9%[21.6 µM] | / | -1%[29.1 µM] | 2 | 5%[29.1 µM]
CCc1ccc(NC(=O)Nc2cccs2)cc1 | 2% | -3% | ? | -5% | 0 | -16%
O=C1CC(c2ccc(F)cc2)c2c(c3ccccc3[nH]c2=O)O1 (configuration not stated) | / | / | 13%[76.3 µM] | / | / | /
C=CCN1c2ccccc2[C@]23C[C@@H](C(=O)OC)N(S(=O)(=O)c4ccc(C(F)(F)F)cc4)C2=NC(C(=O)OC)=C(C(=O)OC)[C@H]13 | / | 3%[12.8 µM] | / | -4%[17.4 µM] | 4 | 4%[17.5 µM]
Cc1nc(C(=O)N2CCc3c([nH]c4ccccc34)C2c2ccccn2)cs1 (configuration not stated) | ? | ? | 16µM* | -8% | 2 | -4%
Cc1cc(=O)n2nc(N(C)CC(=O)NCc3ccccc3C)sc2n1 | / | / | 14%[76.3 µM] | / | / | /
COC(=O)c1cn(CCOc2ccccc2)c2ccccc12 | -6% | 26% | -7% | 3% | -4 | -9%
O=C(CSc1nncs1)NCCCc1ccccc1 | ? | 2% | 10µM* | 3% | -5 | -3%
COC(=O)c1ccccc1NC(=O)c1cc(=O)c2ccc(C)c(C)c2o1 | / | / | -7%[76.3 µM] | / | / | /
